# Measured values as given in the supplement of paper PMC10338343.
# ± gives the standard deviation.
# Test system: EfPiwi piRISC loaded with L1MC piRNA (26 nt)
# Experiment: pre-steady-state target cleavage rate (min^-1); auxiliary factor: 500 nM Ephydatia muelleri Gtsf1; guide: L1MC piRNA 5'p-UAACUAAAUACUAUGCAAGCUGUAGG; MIWI and MILI are mouse PIWI proteins and EfPiwi is from a freshwater sponge; tags in brackets are library labels; higher = faster piRNA-guided slicing of the target
# Description: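 Cleave-'n-Seq: a library of target RNAs (target site in constant flanks) at […] was incubated with 1 nM active freshwater sponge Ephydatia fluviatilis Piwi piRISC (synthetic 5'-monophosphorylated piRNA guide) with or without 500 nM EmGtsf1 at 33 °C for 1 min to 16 h. Uncleaved targets were sequenced and the pooled three trials fitted to a burst-and-steady-state model to give the pre-steady-state cleavage rate (min^-1). Sequence is the target site only. Fits with R² ≤ 0 are excluded.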
row,Sequence,pre-steady-state target cleavage rate
1,UCCUGGAACAGGUUGCUUAGUAUUUAGUUA,0.00924 ± 0.0022
2,UCCUGGAACAGCUUGCAUAGUAUUUAGUAUA,0.00935 ± 0.005
3,UCCUGCUACUGCUUGCUUAGUAUUUAGUUA,0.0076 ± 0.0022
4,UCCUGGUACUGCUUGCAUAGUAAUUAGUUA,0.114 ± 0.043
5,UCCUCCUACAGCUUGCAUAGCAUUUAGUUA,0.00463 ± 0.0019
6,UCCUGGAUCAGCUUGCGAUAGUAUUUAGUUA,0.00281 ± 0.0027
7,UCCUGGUUCAGCUUGGAUAGUAUUUAGUUA,0.00792 ± 0.0035
8,UCCUGGAACAGCAUGGAUAGUAUUUAGUUA,0.00527 ± 0.0017
9,UCCUGCUACAGCUUGCAUAGGUAUUUAGUUA,0.00304 ± 0.0019
10,UCCUGCUACUGCUUGCAUAGAAUUUAGUUA,0.00563 ± 0.002
11,UCCUGGAACAGCUUGGAUAGUAUUUAGUUA,0.0302 ± 0.0072
12,UCCUGGUACAGCUUGCAUAGUAUUUACGUUA,0.00346 ± 0.0025
13,UCCUGGAUGAGCUUAGCAUAGUAUUUAGUUA,0.0344 ± 0.0086
14,UCCUGGAUGAGGCUUGCAUAGUAUUUAGUUA,0.0185 ± 0.0065
15,UCCUGGAUGAGCUUGCAUAGUAAAUAGUUA,0.00329 ± 0.0025
16,UCCUGCUACAGCUUGCAUAGUAUUUUGUUA,0.00916 ± 0.0029
17,UCCUGGAUCAGCUAGCAUAGUAUUUAGAAA,0.0036 ± 0.0022
18,UCCUGGAUGUCGAACGUUAGUAUGUUAGUUA,< 0.0001
19,UCCUCCUACAGCUUGCAUAGUAAAAUCAAA,0.0042 ± 0.0034
20,UCCUGCUACAGCUUGCCUAGUAUUUAGUUA,0.00702 ± 0.0018

row,Sequence,pre-steady-state target cleavage rate
1,UCCUGGAUCAGCAUGCAUAGUAUUUAGUUA,0.12 ± 0.026
2,UCCUGGAUGAGCUUCGCAUAGUAUUUAGUUA,0.0219 ± 0.0059
3,UCCUCCUACAGCUUGGUUAGUAUUUAGAAA,0.00231 ± 0.0022
4,UCCUCCUACAGCUUGCAUAGUAUUGAGUUA,0.00534 ± 0.002
5,UCCUGGUACAGCUUUCAUAGUAUUUAGUUA,0.00404 ± 0.0023
6,UCCUGGUAGAGCUUGCAUAGUAUUAAGUUA,0.00385 ± 0.0022
7,UCCUGGAUCAGCUUGCAUAGUAUUUGAGUUA,0.00696 ± 0.0028
8,UCCUGGAUGUCGUUAGCAUAGUAUUUAGUUA,0.00456 ± 0.0035
9,UCCUGGAACAGCUUGCAUAAUAUUUAGUUA,0.00487 ± 0.0024
10,UCCUGGAACAGCUUGCAUAGUAUUUGAGUUA,0.00552 ± 0.0019
11,UCCUGCUACAGCUUGCAUAGUACUUUAGUUA,0.00465 ± 0.0015
12,UCCUGCAACAGCUUGCAUAGUAUAUAGUUA,0.00844 ± 0.0024
13,UCCUGGAUGUCGAACGUCAGUAUUUAGUUA,< 0.0001
14,UCCUGCUUCAGCUUGCUUAGUAUUUAGUUA,0.0238 ± 0.0068
15,UCCUGGUACAGCUUGCAUAGUAUAUAGUUA,0.00533 ± 0.0027
16,UCCUGGAACACCUUGCUUAGUAUUUAGUUA,0.0036 ± 0.0033
17,UCCUCCUACAGCUUGCAUUGUAUUUAGUAA,0.00648 ± 0.0029
18,UCCUGGAUGAGCUUGCAUAGUAUUUUAGUUA,0.00631 ± 0.0035
19,UCCUGCUACAGCUUGGAUAGUUUUUAGUUA,0.0172 ± 0.0039
20,UCCUCCUACAGCUUCAUAGUAUUUAGUUA,0.0399 ± 0.015
